# Experimental data: PMC11006913
# Legend:
# Assay in all cases: PBM; 200 nM protein, PBS
# Conditions in all cases: dsDNA, one strand shown
# [1] = molecular target: CRX (Homo sapiens, UniProt O43186 26-111)
# [2] = molecular target: CRX (Homo sapiens, UniProt O43186 26-111, E42D)
# [3] = molecular target: PITX2 (Homo sapiens, UniProt Q99697 72-157)
# [4] = molecular target: CRX (Homo sapiens, UniProt O43186 26-111, R41L)
# [5] = molecular target: VAX1 (Homo sapiens, UniProt Q5SQQ9 86-172)
# [6] = molecular target: VAX1 (Homo sapiens, UniProt Q5SQQ9 86-172, T142I)
# VAX1 (Homo sapiens, UniProt Q5SQQ9 86-172, T142I), sequence (Q5SQQ9 86-172 T142I): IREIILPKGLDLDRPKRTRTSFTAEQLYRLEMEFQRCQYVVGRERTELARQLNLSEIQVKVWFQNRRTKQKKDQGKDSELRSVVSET
# [7] = molecular target: VAX1 (Homo sapiens, UniProt Q5SQQ9 86-172, K157R)
# VAX1 (Homo sapiens, UniProt Q5SQQ9 86-172, K157R), sequence (Q5SQQ9 86-172 K157R): as the sequence (Q5SQQ9 86-172 T142I) above, with I57T, K72R counted along it
# CRX (Homo sapiens, UniProt O43186 26-111, E42D), sequence (O43186 26-111 E42D): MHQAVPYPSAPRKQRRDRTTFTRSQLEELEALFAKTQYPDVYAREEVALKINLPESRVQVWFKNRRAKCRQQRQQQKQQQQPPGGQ
# CRX (Homo sapiens, UniProt O43186 26-111), sequence (O43186 26-111): as the sequence (O43186 26-111 E42D) above, with D17E counted along it
# CRX (Homo sapiens, UniProt O43186 26-111, R41L), sequence (O43186 26-111 R41L): as the sequence (O43186 26-111 E42D) above, with R16L, D17E counted along it
# VAX1 (Homo sapiens, UniProt Q5SQQ9 86-172), sequence (Q5SQQ9 86-172): as the sequence (Q5SQQ9 86-172 T142I) above, with I57T counted along it
sequence,measurement,setting,value
ATAATCTC,binding signal,[1],"13.1 upbm affinity estimate (log intensity, higher = more binding, comparable within an allelic series)"
same,binding signal,[2],"13.1 upbm affinity estimate (log intensity, higher = more binding, comparable within an allelic series)"
same,binding signal,[3],"12.7 upbm affinity estimate (log intensity, higher = more binding, comparable within an allelic series)"
same,binding signal,[4],"13.1 upbm affinity estimate (log intensity, higher = more binding, comparable within an allelic series)"
AGAGATTA,binding signal,[1],"13.1 upbm affinity estimate (log intensity, higher = more binding, comparable within an allelic series)"
same,binding signal,[2],"13.1 upbm affinity estimate (log intensity, higher = more binding, comparable within an allelic series)"
same,binding signal,[3],"12.7 upbm affinity estimate (log intensity, higher = more binding, comparable within an allelic series)"
same,binding signal,[4],"13 upbm affinity estimate (log intensity, higher = more binding, comparable within an allelic series)"
ACTAATCC,binding signal,[1],"13.6 upbm affinity estimate (log intensity, higher = more binding, comparable within an allelic series)"
same,binding signal,[2],"13.7 upbm affinity estimate (log intensity, higher = more binding, comparable within an allelic series)"
same,binding signal,[3],"13.4 upbm affinity estimate (log intensity, higher = more binding, comparable within an allelic series)"
same,binding signal,[4],"13.4 upbm affinity estimate (log intensity, higher = more binding, comparable within an allelic series)"
AAGATTAA,binding signal,[1],"12.9 upbm affinity estimate (log intensity, higher = more binding, comparable within an allelic series)"
same,binding signal,[2],"12.9 upbm affinity estimate (log intensity, higher = more binding, comparable within an allelic series)"
same,binding signal,[3],"12.5 upbm affinity estimate (log intensity, higher = more binding, comparable within an allelic series)"
same,binding signal,[4],"12.6 upbm affinity estimate (log intensity, higher = more binding, comparable within an allelic series)"
GGGATTAC,binding signal,[1],"13.2 upbm affinity estimate (log intensity, higher = more binding, comparable within an allelic series)"
same,binding signal,[2],"13.2 upbm affinity estimate (log intensity, higher = more binding, comparable within an allelic series)"
same,binding signal,[3],"13.1 upbm affinity estimate (log intensity, higher = more binding, comparable within an allelic series)"
same,binding signal,[4],"13.2 upbm affinity estimate (log intensity, higher = more binding, comparable within an allelic series)"
GATAATCC,binding signal,[1],"13.6 upbm affinity estimate (log intensity, higher = more binding, comparable within an allelic series)"
same,binding signal,[2],"13.8 upbm affinity estimate (log intensity, higher = more binding, comparable within an allelic series)"
same,binding signal,[3],"13.4 upbm affinity estimate (log intensity, higher = more binding, comparable within an allelic series)"
same,binding signal,[4],"13.9 upbm affinity estimate (log intensity, higher = more binding, comparable within an allelic series)"
CTAATCCC,binding signal,[1],"13.5 upbm affinity estimate (log intensity, higher = more binding, comparable within an allelic series)"
same,binding signal,[2],"13.6 upbm affinity estimate (log intensity, higher = more binding, comparable within an allelic series)"
same,binding signal,[3],"13.4 upbm affinity estimate (log intensity, higher = more binding, comparable within an allelic series)"
same,binding signal,[4],"13.4 upbm affinity estimate (log intensity, higher = more binding, comparable within an allelic series)"
AGGATTAC,binding signal,[1],"13.1 upbm affinity estimate (log intensity, higher = more binding, comparable within an allelic series)"
same,binding signal,[2],"13 upbm affinity estimate (log intensity, higher = more binding, comparable within an allelic series)"
same,binding signal,[3],"12.9 upbm affinity estimate (log intensity, higher = more binding, comparable within an allelic series)"
same,binding signal,[4],"13 upbm affinity estimate (log intensity, higher = more binding, comparable within an allelic series)"
ATAATCCG,binding signal,[1],"13.7 upbm affinity estimate (log intensity, higher = more binding, comparable within an allelic series)"
same,binding signal,[2],"13.8 upbm affinity estimate (log intensity, higher = more binding, comparable within an allelic series)"
same,binding signal,[3],"13.3 upbm affinity estimate (log intensity, higher = more binding, comparable within an allelic series)"
same,binding signal,[4],"13.9 upbm affinity estimate (log intensity, higher = more binding, comparable within an allelic series)"
AACTTTAA,binding signal,[1],"10.5 upbm affinity estimate (log intensity, higher = more binding, comparable within an allelic series)"
same,binding signal,[2],"10.2 upbm affinity estimate (log intensity, higher = more binding, comparable within an allelic series)"
same,binding signal,[5],"9.82 upbm affinity estimate (log intensity, higher = more binding, comparable within an allelic series)"
same,binding signal,[6],"9.35 upbm affinity estimate (log intensity, higher = more binding, comparable within an allelic series)"
same,binding signal,[7],"9.35 upbm affinity estimate (log intensity, higher = more binding, comparable within an allelic series)"
CTAATCCA,binding signal,[1],"13.3 upbm affinity estimate (log intensity, higher = more binding, comparable within an allelic series)"
same,binding signal,[2],"13.3 upbm affinity estimate (log intensity, higher = more binding, comparable within an allelic series)"
same,binding signal,[3],"13.2 upbm affinity estimate (log intensity, higher = more binding, comparable within an allelic series)"
same,binding signal,[4],"13 upbm affinity estimate (log intensity, higher = more binding, comparable within an allelic series)"
AGTTAATC,binding signal,[1],"12.7 upbm affinity estimate (log intensity, higher = more binding, comparable within an allelic series)"
same,binding signal,[2],"12.7 upbm affinity estimate (log intensity, higher = more binding, comparable within an allelic series)"
same,binding signal,[3],"12.3 upbm affinity estimate (log intensity, higher = more binding, comparable within an allelic series)"
same,binding signal,[4],"12.4 upbm affinity estimate (log intensity, higher = more binding, comparable within an allelic series)"
AGATTATC,binding signal,[1],"13.2 upbm affinity estimate (log intensity, higher = more binding, comparable within an allelic series)"
same,binding signal,[2],"13.1 upbm affinity estimate (log intensity, higher = more binding, comparable within an allelic series)"
same,binding signal,[3],"12.5 upbm affinity estimate (log intensity, higher = more binding, comparable within an allelic series)"
same,binding signal,[4],"13.2 upbm affinity estimate (log intensity, higher = more binding, comparable within an allelic series)"
GCGGATTA,binding signal,[1],"13.6 upbm affinity estimate (log intensity, higher = more binding, comparable within an allelic series)"
same,binding signal,[2],"13.7 upbm affinity estimate (log intensity, higher = more binding, comparable within an allelic series)"
same,binding signal,[3],"13.3 upbm affinity estimate (log intensity, higher = more binding, comparable within an allelic series)"
same,binding signal,[4],"13.6 upbm affinity estimate (log intensity, higher = more binding, comparable within an allelic series)"
CTGGATTA,binding signal,[1],"13.1 upbm affinity estimate (log intensity, higher = more binding, comparable within an allelic series)"
same,binding signal,[2],"13.1 upbm affinity estimate (log intensity, higher = more binding, comparable within an allelic series)"
same,binding signal,[3],"13 upbm affinity estimate (log intensity, higher = more binding, comparable within an allelic series)"
same,binding signal,[4],"12.9 upbm affinity estimate (log intensity, higher = more binding, comparable within an allelic series)"
CCGGTGCG,binding signal,[1],"8.15 upbm affinity estimate (log intensity, higher = more binding, comparable within an allelic series)"
same,binding signal,[2],"8.24 upbm affinity estimate (log intensity, higher = more binding, comparable within an allelic series)"
same,binding signal,[5],"7.06 upbm affinity estimate (log intensity, higher = more binding, comparable within an allelic series)"
same,binding signal,[6],"7.11 upbm affinity estimate (log intensity, higher = more binding, comparable within an allelic series)"
same,binding signal,[4],"8.27 upbm affinity estimate (log intensity, higher = more binding, comparable within an allelic series)"
same,binding signal,[7],"7.12 upbm affinity estimate (log intensity, higher = more binding, comparable within an allelic series)"
CGTAATCC,binding signal,[1],"13.2 upbm affinity estimate (log intensity, higher = more binding, comparable within an allelic series)"
same,binding signal,[2],"13.2 upbm affinity estimate (log intensity, higher = more binding, comparable within an allelic series)"
same,binding signal,[3],"13 upbm affinity estimate (log intensity, higher = more binding, comparable within an allelic series)"
same,binding signal,[4],"13.2 upbm affinity estimate (log intensity, higher = more binding, comparable within an allelic series)"
